# From PubChem BioAssay AID504500 (NMMLSC, 2011)
# Potency and affinity values are given separately. A number with no mark means an inactive call.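 How the source made its calls: active means compounds whose curve fit is tight, with span above 25% and half-effect concentration below 10 µM; inactive means the rest.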
# Target: Beta-adrenergic receptor kinase 1 (Homo sapiens) (UniProt P25098)
# Test: aptamer displacement from bead-bound GRK2 – biochemical, cherry pick 1, bead flow cytometry, dose response (AID 504500)
# Details: bead-bound biotinylated GRK2, FAM-aptamer displacement; series mostly up to 33 µM; inhibition of aptamer binding: at the top concentration
# Chain of Beta-adrenergic receptor kinase 1 (Homo sapiens) (P25098 whole entry, looked up): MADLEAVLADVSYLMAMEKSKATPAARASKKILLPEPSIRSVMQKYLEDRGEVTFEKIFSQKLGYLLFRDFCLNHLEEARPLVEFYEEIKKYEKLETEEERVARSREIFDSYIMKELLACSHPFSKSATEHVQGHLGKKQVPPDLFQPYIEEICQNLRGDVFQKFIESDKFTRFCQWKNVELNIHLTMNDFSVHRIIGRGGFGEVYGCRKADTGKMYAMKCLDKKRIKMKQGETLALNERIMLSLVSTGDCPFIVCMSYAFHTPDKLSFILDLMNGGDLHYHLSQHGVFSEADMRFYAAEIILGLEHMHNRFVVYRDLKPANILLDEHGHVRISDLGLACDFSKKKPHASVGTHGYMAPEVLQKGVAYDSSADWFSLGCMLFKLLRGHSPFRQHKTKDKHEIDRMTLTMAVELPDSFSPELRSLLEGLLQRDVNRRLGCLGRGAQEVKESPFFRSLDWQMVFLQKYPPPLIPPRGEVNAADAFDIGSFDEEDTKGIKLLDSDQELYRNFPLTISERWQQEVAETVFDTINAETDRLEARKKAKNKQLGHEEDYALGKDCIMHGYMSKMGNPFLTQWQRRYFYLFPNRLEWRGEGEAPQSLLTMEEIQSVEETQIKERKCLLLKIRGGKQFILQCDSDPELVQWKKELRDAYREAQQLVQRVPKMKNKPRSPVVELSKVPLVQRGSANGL
row,Structure (SMILES),inhibition of aptamer binding
1,Cc1nc2c(=O)n(C)c(=O)nc-2n(C)n1,2.89%
2,Cn1ncnc2c(=O)n(C)c(=O)nc1-2,6.02%
3,O=C1NC(=O)N(c2ccc3c(c2)OCO3)C(=O)/C1=C\c1ccc(-c2ccccc2C(=O)O)o1,-4.21%
4,CC[n+]1c(/C=C/N(C)c2ccccc2)sc2ccc(Cl)cc21,69.3%
